Source: ChEMBL document CHEMBL4513216, “Probing the Open Global Health Chemical Diversity Library for Multistage-Active Starting Points for Next-Generation Antimalarials” (ACS Infect Dis, 2020)
In all, about 68,000 compounds went through this assay and about 2,700 (4%) showed an effect of 50% or more. This is one part of a sample in which strong results are shown more often than they occur.

These compounds were tested on Plasmodium berghei (assay: Screen against P. berghei liver stage (PbLuc), transformed with Luciferase, at 2uM). Details: tested at 2 uM.
Type: functional, HepG2

Q: How did the INHIBITION turn out when c1cnc2nc(N3CCCC3c3nnc4n3CCCCC4)ccc2n1 (stereo unspecified) was run?
A: The INHIBITION was 2.06%.

Q: CC(C)c1nn(C)c(Cl)c1CNC1CCOc2ccccc21 (stereo unspecified) was tested. Which INHIBITION did it give?
A: Its INHIBITION is -14.17%.

Q: With COc1ccccc1C1(CNC(=O)NCc2noc(C)n2)CC1 as the compound, how does the INHIBITION read?
A: Its INHIBITION is 15.28%.

Q: How did the INHIBITION turn out when COCC(C)NC(=O)CCCn1cnc2ccccc2c1=O (stereo unspecified) was run?
A: The INHIBITION was 51.36%.

Q: How did the INHIBITION turn out when CCOCC(=O)N1C[C@@H](O)[C@H](NC(C)=O)C1 was run?
A: Its INHIBITION is -24.98%.

Q: For COC(=O)C1CN(CC(=O)Nc2cc(F)ccc2F)c2ccccc21 (stereo unspecified), which INHIBITION is on record?
A: Its INHIBITION is 16.95%.

Q: With O=C(NCCO)c1coc(Cn2cnc3ccccc32)n1 as the compound, how does the INHIBITION read?
A: Its INHIBITION is 5.82%.

Q: CC(=O)N1CCC2(CC1)CN(CC1CC1)c1ccc(F)cc12 was tested. Which INHIBITION did it give?
A: Its INHIBITION is -18.44%.

Q: Which INHIBITION does the source give for CCS(=O)(=O)N1CCC(Nc2ccc(C#N)cc2F)CC1 here?
A: Its INHIBITION is 1.36%.

Q: Cc1nc(C2CCCN(C(=O)c3cnn(C4CCCCC4)c3)C2)no1 (stereo unspecified) was tested. Which INHIBITION did it give?
A: Its INHIBITION is -31.72%.

Q: With O=C(C1CCOCC1)N1CCc2ncnc(-c3ccc(F)cc3)c2CC1 as the compound, how does the INHIBITION read?
A: The INHIBITION was -7.01%.

Q: For O=C(c1ccc(Cl)o1)N1CCCC(c2cc(C(F)(F)F)[nH]n2)C1 (stereo unspecified), which INHIBITION is on record?
A: The INHIBITION was -102.06%.

Q: Which INHIBITION does the source give for CC(Cn1cccn1)NC(=O)Nc1ccc(N(C)C)nc1 (stereo unspecified) here?
A: The INHIBITION was 5.96%.

Q: Which INHIBITION does the source give for CC1CN(CC(=O)NC2CCOCC2)CCN1Cc1nccn1C (stereo unspecified) here?
A: The INHIBITION was -0.99%.

Q: With CC(C)(NCCCOc1ccc(C#N)cc1)c1nccs1 as the compound, how does the INHIBITION read?
A: Its INHIBITION is 9.27%.

Q: With Cc1cc(NC(=O)CN(C)CC2CCCN2c2cccnn2)n(C)n1 (stereo unspecified) as the compound, how does the INHIBITION read?
A: The INHIBITION was 51.03%.

Q: For CCNC(=O)NC(=O)CN1CCOC(c2ccc(Br)cc2)C1 (stereo unspecified), which INHIBITION is on record?
A: Its INHIBITION is 59.94%.

Q: Which INHIBITION does the source give for CN(Cc1cccs1)C(=O)c1ccc(=O)n(C)c1 here?
A: The INHIBITION was 7.67%.

Q: How did the INHIBITION turn out when Cc1nc(C(=O)N2CCCCC2)nn1-c1ccccc1Cl was run?
A: Its INHIBITION is 60.09%.

Q: Which INHIBITION does the source give for CC1COCCN1Cc1nc(Cc2ccccc2)no1 (stereo unspecified) here?
A: Its INHIBITION is -23.37%.

Q: CC(C)NC(=O)N1C[C@@H]2C[C@H](C(=O)NCc3ccccc3)[C@H](C1)O2 was tested. Which INHIBITION did it give?
A: Its INHIBITION is 36.17%.

Q: Which INHIBITION does the source give for CC(=O)NCC(=O)N1CCCC2(CCC(=O)N(CCc3c[nH]cn3)C2)C1 (stereo unspecified) here?
A: Its INHIBITION is -53.74%.

Q: With Cc1cc2c(cc1Cl)C=CC1(CCN(CC(=O)N3CCOCC3)CC1)O2 as the compound, how does the INHIBITION read?
A: Its INHIBITION is -4.78%.

Q: For CCn1ccnc1CN1CCN(CC(=O)NC(C2CC2)C2CC2)CC1, which INHIBITION is on record?
A: The INHIBITION was 29.19%.

Q: With COc1cc(C2(C(=O)N3CCN(CC(C)(C)O)CC3)CC2)ccc1C as the compound, how does the INHIBITION read?
A: The INHIBITION was 17.48%.

Q: How did the INHIBITION turn out when COCCN1CCC2(CC1)CC(Nc1ccc(C)nn1)CO2 (stereo unspecified) was run?
A: Its INHIBITION is 7.72%.

Q: How did the INHIBITION turn out when CN(Cc1cnc(N)nc1)C(=O)c1coc(COc2cccc(F)c2)n1 was run?
A: Its INHIBITION is 51.31%.

Q: With CCN1CCO[C@@H]2CN(C(=O)NCc3ccccc3)CC[C@@H]2C1 as the compound, how does the INHIBITION read?
A: The INHIBITION was 0.15%.

Q: With O=C(NCc1ccc(Cl)s1)c1cc(CN2CCCC(O)C2)on1 (stereo unspecified) as the compound, how does the INHIBITION read?
A: Its INHIBITION is 4.38%.

Q: Cc1ncc2c(n1)CN(CC(=O)Nc1c(C)nn(C)c1C)CC2 was tested. Which INHIBITION did it give?
A: The INHIBITION was 64.16%.

Q: With CCn1ncc(CN2CCc3c(nc(-c4cccnc4)[nH]c3=O)C2)c1C as the compound, how does the INHIBITION read?
A: Its INHIBITION is 54.82%.

Q: With Clc1ccc(COCC2CCN(Cc3ccccn3)CC2)cc1 as the compound, how does the INHIBITION read?
A: The INHIBITION was -7.16%.

Q: For O=C(NCCc1cscn1)c1coc(CN2CCOCC2)c1, which INHIBITION is on record?
A: The INHIBITION was -0.28%.

Q: CCCc1noc(C2CCN(S(=O)(=O)c3cccs3)CC2)n1 was tested. Which INHIBITION did it give?
A: Its INHIBITION is -64.06%.

Q: How did the INHIBITION turn out when Cc1ocnc1C(=O)N(C)[C@@H]1CC[C@@H](Oc2ccccc2)[C@@H]1O was run?
A: The INHIBITION was 67.27%.

Q: Which INHIBITION does the source give for Cc1cccc(C)c1OCCC(=O)N1CCC(c2nncn2C)CC1 here?
A: Its INHIBITION is -1.56%.
